In PubChem BioAssay AID2283371 (EPA ToxCast):
Inconclusive results are not listed. The source made the active and inactive calls. How the source made its calls: active means hit-call score of the fitted dose curve at least 0.9, where 1 is the maximum; inconclusive means response in the unintended direction; inactive means score below 0.9.

target: rat Adenosine Transporter (Adot), Slc29a1 (gene 63997) (UniProt O54698); test: NVS_TR_rAdoT: NovaScreen (NVS) Transporter Assay for rat Adenosine Transporter (Adot)
Description: NVS_TR_rAdoT is a biochemical, single-readout assay that uses extracted gene-proteins from Rat forebrain membranes in a tissue-based cell-free assay. Measurements were taken 1 hour after chemical dosing in a 48-well plate.NVS_TR_rAdoT is one of one assay component(s) measured or calculated from the NVS_TR_rAdoT assay. It is designed to make measurements of radioligand binding, a form of binding reporter, as detected with scintillation counting signals by Filter-based radiodetection technology.Data from the assay component NVS_TR_rAdoT was analyzed into 1 assay endpoint. This assay endpoint, NVS_TR_rAdoT, was analyzed in the positive analysis fitting direction relative to DMSO as the negative control and baseline of activity. Using a type of binding reporter, loss-of-signal activity can be used to understand changes in the binding as they relate to the gene Slc29a1. Furthermore, this assay endpoint can be referred to as a primary readout, because the performed assay has only produced 1 assay endpoint. To generalize the intended target to other relatable targets, this assay endpoint is annotated to the transporter intended target family, where the subfamily is nucleoside transporter.
Binding assays used specific radioligands (tritiated, iodinated) with non-radioactive competitive displacement ligands in agonist or antagonist protocols (as indicated) and various reference compounds and inhibitors to titrate specific binding to receptors and transporters. Most enzyme assays (CYPs, kinases, phosphatases, proteases, HDACs) used recombinant protein and specific substrates (fluorescence mostly, some colorimetric and radioactive) and inhibitors, followed by a biochemical separation of substrate and product. All assays for the biochemical HTS were initially run in duplicate at a single concentration (10 uM for CYP450 assays and 25 uM for all others). Assay-chemical combinations meeting a pre-defined threshold (e.g., 30% inhibition and other criteria defined below) were then run in singleton concentration-response format with maximum concentration of 20 uM for CYPs and 50 uM for all others. Each assay was run with positive and negative controls, and concurrent controls on every plate. The follow-up (secondary) screen tested active chemical-pairs in concentration series, as well as a few additional assays not tested in the primary screen, some selected negative inactives, and several cases re-run in the concentration series for confirmatory purposes.

Chain of rat Adenosine Transporter (Adot), Slc29a1 (gene 63997) (O54698 whole entry, looked up): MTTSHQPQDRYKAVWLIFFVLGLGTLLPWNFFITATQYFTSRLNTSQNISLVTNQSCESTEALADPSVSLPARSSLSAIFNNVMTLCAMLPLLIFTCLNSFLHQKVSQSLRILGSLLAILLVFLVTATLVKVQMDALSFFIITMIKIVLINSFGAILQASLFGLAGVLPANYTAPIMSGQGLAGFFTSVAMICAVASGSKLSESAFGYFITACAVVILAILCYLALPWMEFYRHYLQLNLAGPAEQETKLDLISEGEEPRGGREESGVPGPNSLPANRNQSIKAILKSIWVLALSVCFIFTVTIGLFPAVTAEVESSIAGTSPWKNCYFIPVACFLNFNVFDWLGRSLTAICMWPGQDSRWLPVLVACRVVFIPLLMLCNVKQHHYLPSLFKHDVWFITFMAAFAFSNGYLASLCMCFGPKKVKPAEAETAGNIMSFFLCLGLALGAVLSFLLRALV

| SMILES | outcome | AC50 |
| --- | --- | --- |
| Oc1ccc(Cl)cc1Cl | inactive |  |
| O=C(O)C(F)(F)C(F)(F)C(F)(F)C(F)(F)C(F)(F)C(F)(F)C(F)(F)F | inactive |  |
| COc1cc2c(c(OC)c1OC)-c1ccc(OC)c(=O)cc1[C@@H](NC(C)=O)CC2 | inactive |  |
| O=S(=O)(O)C(F)(F)C(F)(F)C(F)(F)C(F)(F)C(F)(F)C(F)(F)C(F)(F)C(F)(F)F | inactive |  |
| CCCCC(CC)COC(=O)c1ccc(C(=O)OCC(CC)CCCC)c(C(=O)OCC(CC)CCCC)c1 (configuration not stated) | inactive |  |
| CCOP(=S)(Oc1ccc([N+](=O)[O-])cc1)c1ccccc1 (configuration not stated) | inactive |  |
| CC[C@H]1OC(=O)[C@H](C)[C@@H](O[C@H]2C[C@@](C)(OC)[C@@H](O)[C@H](C)O2)[C@H](C)[C@@H](O[C@@H]2O[C@H](C)C[C@H](N(C)C)[C@H]2O)[C@](C)(O)C[C@@H](C)C(=O)[C@H](C)[C@@H](O)[C@]1(C)O |  | 6.47 µM (active) |
| S=C1NCCN1 | inactive |  |
| S=C(S)NCCNC(=S)S.[Mn+2].[S-]C([S-])=NCCN=C([S-])[S-].[Zn+2] | inactive |  |
| Cn1c(=O)c2c(ncn2C)n(C)c1=O | inactive |  |
| COc1ccc2cc(S(=O)(=O)N[C@H](CC(=O)N[C@H](Cc3ccc(CN4[C@H](C)CCC[C@@H]4C)cc3)C(=O)N(C)C(C)C)c3ccc4c(c3)OCO4)ccc2c1 |  | 7.85 µM (active) |
| Cc1oc(-c2ccccc2)nc1CCOc1cccc2c1ccn2CCC(=O)O | inactive |  |
